Source: PubChem BioAssay (Broad Institute)
An excerpt weighted towards active compounds, which were near 7.4% of everything screened.
Hedgehog inh: blocks Sonic Hedgehog signaling; Shh-LIGHT2 Gli-luciferase reporter, 30 h; inhibition, % (test concentration not listed); 2.1% of 22,000 active; AID 2313;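 active = mean inhibition across valid replicates above about 65%, limit read from the data; inconclusive = mean under the limit, yet half or more replicates past it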;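 also: pathway switched on by Shh-conditioned medium diluted 1 in 25 in low serum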
PD-1 reversal: activators reversing PD-1 mediated T-cell inhibition | primary human CD4 T cells, PD-L1 beads, CellTiter-Glo 96 h | activation, % (test concentration not listed) | 29,000 tested, under 10 active; call rule not given here;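 also: 0% = median vehicle wells and 100% = positive control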
NOMO-1 viab: STK33 inhibitor candidate reducing NOMO-1 cell viability; NOMO-1 AML viability, CellTiter-Glo luminescence, 72 h; inhibition, % (concentration not given with the values); 7.5% of 37,000 active; in the data active = inhibition above about 80%; inconclusive = no clear call, values can overlap the other calls
YB-1 expression: YB-1 expression inhibition; 0.37% of 30,000 active; U2OS, qRT-PCR YB-1 vs CDIP delta delta Cp, 16 h; stronger effect = higher value; zero = DMSO, each unit about twofold; AID 434959; delta delta Cp (YB-1 minus CDIP) (no concentration beside the values);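 active = delta delta Cp rounded down to an integer at or above 3, about 3 SD of DMSO wells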;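 also: higher means less YB-1 transcript or more CDIP transcript relative to DMSO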
MITF inh: inhibitors of MITF. AID 2240. TRPM1 promoter luciferase, luminescence, 24 h. inhibition, % (no concentration beside the values). 0.28% of 37,000 active; in the data active = inhibition above about 85%; inconclusive = no clear call, values can overlap the other calls; inactive = below about 68%;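 also: human melanocyte line stably carrying TRPM1 promoter luciferase reporter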
* marks the source's active call; other numbers are inactive results; ? = inconclusive; · = no result shown; ! = not active in a repeat.

SMILES	Hedgehog inh	PD-1 reversal	NOMO-1 viab	YB-1 expression	MITF inh
N#CCCN(Cc1ccco1)C(=S)Nc1ccccc1	·	·	-1	·	-20
COc1ccc(CN(C)C[C@H]2Oc3c(NC(=O)Nc4cccc5ccccc45)cccc3C(=O)N([C@H](C)CO)C[C@H]2C)cc1	-8	-1	46	-0.0053	-3
C[C@H](CO)N1C[C@H](C)[C@H](CN(C)Cc2ccc(C(F)(F)F)cc2)Oc2c(NC(=O)C3CCCCC3)cccc2C1=O	0	·	59	-0.31	15
Cc1nn(Cc2nnc(-c3cc(C(F)(F)F)cc(C(F)(F)F)c3)o2)c(C)c1Br	-29	-1	19	-0.26	2
Cc1cc(C(=O)Sc2cccc(C(F)(F)F)c2)nn1C(C)(C)C	-11	-8	55	0.59	-17
C[C@@H]1CN([C@H](C)CO)C(=O)c2cccc(NC(=O)C3CCCCC3)c2O[C@@H]1CN(C)Cc1ccc(-c2ccccc2)cc1	-13	-5	110*	-0.52	23
COc1ccc(NC(=O)Nc2cccc3c2O[C@@H](CN(C)Cc2ccc(-c4ccccc4)cc2)[C@@H](C)CN([C@H](C)CO)C3=O)cc1	-46	-2	113*	0.27	-9
C[C@H]1CN([C@@H](C)CO)C(=O)c2cc(NC(=O)Nc3ccccc3)ccc2O[C@H]1CN(C)Cc1ccc(C(=O)Nc2ccccc2N)cc1	·	0	?	0.42	8
COc1ccc(S(=O)(=O)Nc2ccc3c(c2)C(=O)N([C@@H](C)CO)C[C@@H](C)[C@@H](CN(C)Cc2ccc(C(F)(F)F)cc2)O3)cc1	39	1	115*	-0.049	53
COc1ccc(CN(C)C[C@H]2Oc3ccc(NC(=O)Nc4ccc(C(F)(F)F)cc4)cc3C(=O)N([C@@H](C)CO)C[C@H]2C)cc1	45	-6	126*	-0.14	-5
C=C1CC/C=C(/COC(C)=O)C(=O)C[C@@H]2[C@@H]1CC2(C)C	3	·	·	1.7	·
C[C@@H]1CN([C@H](C)CO)C(=O)Cc2cc(NC(=O)Nc3ccc(C(F)(F)F)cc3)ccc2O[C@@H]1CN(C)C(=O)Nc1cccc2ccccc12	41	-4	31	-0.33	24
C[C@@H]1CN([C@@H](C)CO)C(=O)Cc2cc(NC(=O)Nc3ccc(C(F)(F)F)cc3)ccc2O[C@@H]1CN(C)Cc1ccncc1	23	-4	116*	-0.02	12
C[C@H]1CN([C@@H](C)CO)C(=O)c2cc(NC(=O)Nc3ccc4c(c3)OCO4)ccc2O[C@H]1CN(C)Cc1ccc(Cl)c(Cl)c1	-36	1	-2	0.51	-2
C=C(CO)C(=O)O[C@H]1C[C@@]23O[C@@H]2CC/C(=C/[C@H]2OC(=O)C(=C)[C@H]12)CO[C@@H]3O	-28	-1	103*	-0.32	-11
O=C(NO)c1ccc(C(=O)N/N=C/c2ccc(O)cc2)cc1	·	·	·	0.32	·
COc1ccc(S(=O)(=O)N(C)C[C@@H]2Oc3c(NC(=O)Nc4ccc(C(F)(F)F)cc4)cccc3C(=O)N([C@H](C)CO)C[C@@H]2C)cc1	-33	-2	114*	0.024	9
C[C@@H]1CN([C@H](C)CO)C(=O)c2cccc(NC(=O)c3ccncc3)c2O[C@H]1CN(C)Cc1ccc(C(=O)Nc2ccccc2N)cc1	·	0	35	-0.31	-11
C[C@@H]1CN([C@H](C)CO)C(=O)c2cccc(NC(=O)CCCCCC(=O)Nc3ccccc3N)c2O[C@H]1CN(C)CC1CC1	·	0	122*	0.15	13
C[C@H](CO)N1C[C@H](C)[C@H](CN(C)S(=O)(=O)c2ccc(F)cc2)Oc2ccc(NC(=O)CCC(F)(F)F)cc2CC1=O	-34	0	126*	0.049	20
COc1ccc(CN(C)C[C@@H]2Oc3ccc(NC(=O)Nc4cccc5ccccc45)cc3CC(=O)N([C@@H](C)CO)C[C@@H]2C)cc1	69*	·	25	0.11	-8
C[C@@H]1CN([C@H](C)CO)C(=O)c2cc(NC(=O)c3ccncc3)ccc2O[C@@H]1CN(C)Cc1ccc(C(=O)Nc2ccccc2N)cc1	·	-3	?	-0.53	-8
CCC(Sc1nnc(-c2ccc([N+](=O)[O-])cc2)n1C)C(=O)Nc1ccc(Cl)cc1 (configuration not stated)	·	-1	22	·	16
O=C(COc1cc(Cl)c(Cl)cc1Cl)Nc1ncn[nH]1	·	0	1	·	-35
C=CCN(C(C)=O)c1nc(C)c(Br)c(OC)n1	7	1	13	0.21	8
SMILES	Hedgehog inh	PD-1 reversal	NOMO-1 viab	YB-1 expression	MITF inh
COc1ccc(NC(=O)Nc2cccc3c2O[C@@H](CN(C)Cc2ccc(C(=O)Nc4ccccc4N)cc2)[C@H](C)CN([C@@H](C)CO)C3=O)cc1	·	0	126*	-0.79	5
CC(=O)OC[C@]12[C@H](OC(C)=O)[C@H](OC(C)=O)[C@@H]3[C@@H](OC(C)=O)[C@@]14O[C@@]3(C)COC(=O)c1cnccc1CC[C@H](C)C(=O)O[C@@]4(C)[C@@H](O)[C@H](O)[C@@H]2OC(C)=O	-4	-3	119*	-0.61	29
C[C@@H]1CN([C@@H](C)CO)C(=O)c2cc(NC(=O)Nc3ccc(C(F)(F)F)cc3)ccc2O[C@H]1CN(C)S(=O)(=O)c1cccs1	·	·	93*	-0.16	-7
C[C@H](CO)N1C[C@H](C)[C@@H](CN(C)Cc2ccc(C(=O)Nc3ccccc3N)cc2)Oc2c(NC(=O)C3CCOCC3)cccc2C1=O	·	1	23	0.078	0
COc1cc(NC(=O)CCCN2C(=O)c3ccccc3C2=O)cc(OC)c1	·	1	3	·	-2
CC(C)CC1NC(=O)C(C)NC1=O (configuration not stated)	-14	2	-14	-0.28	8
Nc1nc2ccc(OC(F)(F)F)cc2s1	68*!	3	23	0.014	-44
CCOc1ccc(C(=O)Nc2ccc(NC(=O)c3ccccc3)c(C)c2)cc1Br	96*	0	58	-0.28	-2
O=C(Nc1ccccc1)c1ccc(NCc2cccnc2)c([N+](=O)[O-])c1	·	·	19	·	-35
COc1cc(CC2COC(=O)C2(O)Cc2ccc(O)c(OC)c2)ccc1O (configuration not stated)	-28	-1	54	-2.8	91*
COC(=O)c1cc2ccccc2[nH]1	2	0	27	-0.59	9
Cc1cccc(OCC(=O)NC(=S)Nc2ccc(C)cc2O)c1	·	-11	102*	·	30
C[C@@H]1CN([C@H](C)CO)C(=O)c2cc(NC(=O)NC3CCCCC3)ccc2O[C@H]1CN(C)Cc1ccc(-c2ccccc2)cc1	12	-4	?	-0.039	-8
COC(=O)c1c2ccccc2c(C)c2ccccc12	49	2	?	-1.2	1
Cc1ccc(Nc2nc(N)nc(CN3CCN(C(c4ccccc4)c4ccccc4)CC3)n2)cc1	·	-9	89*	·	47
CCOC(=O)CS(=O)(=O)c1nc(-c2ccc(F)cc2)cc(C(F)(F)F)n1	·	-16	135*	·	42
